Experimental findings from PubChem BioAssay AID652054 (National Center for Advancing Translational Sciences (NCATS), 2013) are described below.

The whole screen tested about 360,000 compounds, of which about 9,100 (2.5%) were called active. Roughly 4% stayed inconclusive and do not appear here. This is one part of a sample in which actives are shown more often than they occur. Values without a mark were called inactive. Cut-off read from the data, not from the text of the source: active = max response below about -50%; inconclusive = no clear call, values can overlap the other calls; inactive = above that.
% is set by controls: 0 for no effect and ±100 for the full control effect.

D(3) dopamine receptor (Homo sapiens), sequence (P35462 whole entry, looked up): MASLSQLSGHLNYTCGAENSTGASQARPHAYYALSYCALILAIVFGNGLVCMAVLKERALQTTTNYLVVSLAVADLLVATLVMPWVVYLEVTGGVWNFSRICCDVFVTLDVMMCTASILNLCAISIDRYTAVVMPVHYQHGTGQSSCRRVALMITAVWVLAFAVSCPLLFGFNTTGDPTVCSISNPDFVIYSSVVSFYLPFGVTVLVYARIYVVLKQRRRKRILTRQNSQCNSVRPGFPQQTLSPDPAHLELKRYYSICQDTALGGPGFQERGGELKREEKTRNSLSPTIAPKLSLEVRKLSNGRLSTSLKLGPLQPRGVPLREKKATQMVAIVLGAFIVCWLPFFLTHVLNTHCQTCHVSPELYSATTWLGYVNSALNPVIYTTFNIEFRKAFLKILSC

The target in the experiment is D(3) dopamine receptor (Homo sapiens) (UniProt P35462). Nature of the experiment: qHTS of D3 Dopamine Receptor Antagonist: qHTS. As to conditions: D3R cells, DiscoveRx beta-arrestin luminescence, antagonist mode; stronger effect = lower value. An excerpt:
D3 DARs represent a very important target for the treatment of several neuropsychiatric disorders. Indeed, one of the most promising therapeutic applications for the D3 DAR is in the area of addiction and related disorders. […] These findings have been observed with a number of addictive substances including cocaine, amphetamine, nicotine, and alcohol. […] Antagonism of the D3 DAR may also be therapeutic in the treatment of schizophrenia or psychosis. […] Since the D3 DAR is expressed in areas of the CNS associated with the control of mood and emotion, it has been hypothesized that selective antagonism of the D3 DAR may be effective in treating psychosis without inducing the motor side effects typically seen with D2 DAR antagonists.
This part of the project aims to discover novel antagonist.
NIH Chemical Genomics Center [NCGC]
NIH Molecular Libraries Probe Centers Network [MLPCN]
Assay Submitter (PI): David Sibley, NINDS
Freshly passaged cells are plated in 1536 well white, solid bottom plates at a density of 1500 cells/well in 3microl of complete media. After an overnight incubation at 37 degrees C in 5% CO2, cells are loaded with 23nl of test compound from the compound library (as well as dopamine controls) using a 1536 pintool and incubated at 37 degrees C for 90 minutes. Two microliters of DiscoveRx reagent is then added to all cells, and they are incubated for an additional 30 - 60 minutes at room temperature. Following incubation, luminescence is measured on a ViewLux CCD-based luminometer reader using a 20 sec exposure time.
For the compound `COc1ccc(-n2c(-c3ccc(Cl)cc3)n[nH]c2=S)c(OC)c1`, the max response, negative = inhibition is 15.8%.
The same measure for `CC(=O)N/C(=C\c1ccc(F)cc1)C(=O)NC(Cc1ccccc1)C(=O)O` (configuration not stated): 3.22%.
Next, `Cc1ccc(CS(=O)(=O)c2ncc(Cl)c(C(=O)Nc3nnc(C)s3)n2)cc1`: -73.5% (active); `CC(CC(=O)O)C(=O)c1ccc(Cl)c([N+](=O)[O-])c1` (configuration not stated): 7.05%.
Take `Cc1c(Cl)cccc1NC(=O)NCc1ccc(C)n1C`: the max response, negative = inhibition was 13.8%.
The same measure for `Cc1ccc(C(=O)NC2CC(C)(C)NC(C)(C)C2)c(C)c1`: 39.4%.
Next, `Cc1cc(OCCN2CCCC2)cc(C(C)C)c1`: -86% (active).
Next, `CC1(C(=O)NS(=O)(=O)c2cccc(F)c2)CCN1C(=O)Cc1ccc(Cl)cc1Cl` (configuration not stated): -11%; `O=C(Cc1ccc([N+](=O)[O-])cc1)NCCS(=O)(=O)N1CCN(c2ccccc2)CC1`: 3.87%; `CCOC(=O)C1CCCN(C(=O)c2cc(-c3cccs3)oc2C)CC1` (configuration not stated): 11%.
As for `CCOC(=O)C1CCCN(C(=O)c2ccc(N(C)C)cc2)CC1` (configuration not stated), the max response, negative = inhibition is 22.6%.
As to `CCOc1ccc(CC(=O)NC2CCN(Cc3ccccc3)CC2)cc1`, the max response, negative = inhibition is -12.8%.
Consider `CCc1ccccc1NC(=O)[C@@H]1CCC(=O)N1C1OC(=O)c2c1ccc(OC)c2OC` (some centres not stated), for which the max response, negative = inhibition was -18.1%.
Next, `Cc1cccc(N(CC(=O)N2CCCC2)S(C)(=O)=O)c1C`: -2.72%.
The same measure for `CC(=O)Nc1ccc(N2C(=O)C3C4CC(=O)C(c5ccccc54)C3C2=O)cc1` (configuration not stated): -60% (active).
Next, `COc1cccc(C(O)c2nc(-c3ccc(C)c(C)c3)cs2)c1` (configuration not stated): 0%; `COC(=O)c1ccccc1N=NNc1ccc([N+](=O)[O-])cc1`: 8.12%.
Take `COc1cncc(-c2cnc3sc(NCCc4ccccn4)nn23)c1`: the max response, negative = inhibition was 60.8%.
Next, `COc1ccc(C(CNC(=O)COc2ccc([N+](=O)[O-])cc2)N2CCCCC2)cc1` (configuration not stated): -74.5% (active).
The same measure for `Cc1cc(S(=O)(=O)Nc2ccc(C(=O)NCC(c3ccco3)N3CCCC3)cc2)ccc1F` (configuration not stated): 1.86%; for `CC(=O)NN=C(C)c1ccc(NC(=O)C2CC2)cc1`: 3.77%.
Turning to `COc1ccc(CN2CCC(C)(Oc3cccc(F)c3)C2)c2ccccc12` (configuration not stated), the max response, negative = inhibition was -6.36%.
The same measure for `Cc1cn([C@H]2C[C@H](O)[C@@H](/C=C/C(=O)NCCCc3ccccc3)O2)c(=O)[nH]c1=O`: 0%; for `CC(C)NC(=O)C1(C)CCCCCN1C(=O)c1ccc(-c2ccccc2)cc1` (configuration not stated): 15.2%; for `COc1ccc(NC(=O)CN(C)C(=O)c2cc(C3CC3)nn2-c2ccccc2)cc1`: -0.552%.
Next, `O=C(COC(=O)CCc1c[nH]c2ccccc12)Nc1cccc(Cl)c1`: -6.82%.
Next, `O=C1NC[C@H](Cc2ccc(O)cc2)N(C[C@H]2CCCN2C[C@H](Cc2ccccc2)N2C[C@H](Cc3ccccc3)N(CCc3ccccc3)C(=O)C2=O)C1=O`: -27.9%; `CCc1nc2c(OCC(N)=O)cccn2c1N(C)C(=O)c1ccc(OC)cc1`: 0%; `COc1ccc(NC(=O)CCN2CCCC2)c(OC)c1`: -50.5% (active).
On to `O=c1c2ccccc2ncn1CCCCOc1ccccc1F`, for which the max response, negative = inhibition was -15.9%.
As to `Cc1ccccc1-c1csc(C(O)c2cccc(Cl)c2)n1` (configuration not stated), the max response, negative = inhibition was -14.8%.
The same measure for `COc1ccc(NC(=O)C(c2ccncc2)n2c(=O)c(-c3cc4ccccc4[nH]3)nc3ccccc32)cc1` (configuration not stated): 12.2%.
As to `Cc1ccsc1/C=N/n1c(=S)[nH]nc(C)c1=O`, the max response, negative = inhibition is -20.9%.
The same measure for `CCOC(=O)C1CCN(C(c2cc3cc(C)cc(C)c3[nH]c2=O)c2nnnn2C2CCCCC2)CC1` (configuration not stated): 18.8%; for `O=S(=O)(c1ccc(OCC(O)CN2CCN(c3ccccc3Cl)CC2)cc1)N1CCOCC1` (configuration not stated): -73% (active).
Consider `CC1(C(=O)NS(=O)(=O)Cc2cccc(Cl)c2)CCN1C(=O)Cc1ccc(Cl)cc1Cl` (configuration not stated), for which the max response, negative = inhibition is 5.64%.
`O=C(NCCCN1CCN(c2ccc(F)cc2)CC1)Nc1ccc([N+](=O)[O-])cc1`: the max response, negative = inhibition is -118% (active).
Turning to `Nc1[nH]c(C(=O)c2ccccc2)c(-c2ccc(Br)cc2)c1C(=O)NC1CC1`, the max response, negative = inhibition was 6.89%.
The same measure for `N#Cc1ccc(CSc2nnc(-c3ccccn3)n2-c2ccc(Cl)cc2)cc1`: -15.7%.
Next, `CC[C@@]12C(=O)N(c3ccccc3)C(=O)N1[C@H](c1ccc(Br)cc1)[C@@H]1C(=O)N(C(C)(C)C)C(=O)[C@@H]12`: -54% (active); `CO[C@@H]1CN(C)C(=O)c2cc(NC(=O)C3CC3)ccc2OC[C@H](C)N(C(=O)CN2CCOCC2)C[C@@H]1C`: -4.53%; `Cc1ccc(-c2nc(CS(=O)CC(=O)NC3CCCC3)c(C)o2)cc1` (configuration not stated): 12.9%.
The same measure for `Cc1cccc(NC(=O)/C=C/c2ccc3c(c2)OCO3)n1`: -14.5%.
Consider `COc1ccc(C(=O)OCC(=O)Nc2cc(C)on2)cc1F`, for which the max response, negative = inhibition is 9.93%.
In the case of `Cc1ccc(S(=O)(=O)N(CCCN(C)C)Cc2ccc3c(c2)OCO3)cc1`, the max response, negative = inhibition was -51.8% (active).
Consider `CCCCCc1c(-c2cccc(Br)c2)ncn1CCc1ccccc1OC`, for which the max response, negative = inhibition is 19.8%.
Next, `N#Cc1ccsc1NC(=O)CN1CCCCC1`: -12%; `C=C1C(=O)OC2C1CCC(C)=CCCC1(C)OC21` (configuration not stated): -90% (active); `O=C(NC1CCCCC1)C(c1cc2ccccc2o1)n1c(=O)c(-c2ccco2)nc2ccccc21` (configuration not stated): -5.65%.
The same measure for `COc1ccc(C(CNC(=O)CSc2ccccc2)N2CCOCC2)cc1` (configuration not stated): 19.6%; for `CCOC(=O)N1CCN(S(=O)(=O)c2ccc(Br)cc2)CC1`: 8.1%; for `CCNC(=O)C1(C)CCCN(C(=O)c2ccc3ccccc3n2)C1` (configuration not stated): 0%.
Next, `CC1(C)Cc2ccccc2-c2[nH]c(=S)[nH]c(=O)c21`: -54.5% (active).
For `O=C(CSC(=S)N1CCOCC1)c1ccccc1`, the max response, negative = inhibition was -4.48%.
Take `CC(=O)N1CCN(Cc2cc(=O)oc3cc(C)ccc23)CC1`: the max response, negative = inhibition is 10.4%.
The same measure for `CCCCN(C=O)c1c(CC)nc2c(OCCC3CCCCC3)cccn12`: -10.7%; for `COCC(=O)N(C)C[C@H]1Oc2cc(Br)ccc2S(=O)(=O)N([C@H](C)CO)C[C@H]1C`: 15.2%.
